Common to all, as to assay: DAPPL (digital affinity profiling via proximity ligation, sequencing); 10 mM Tris-HCl pH 7.5, 50 mM NaCl, 1 mM DTT, 4% glycerol, room temperature, 30 min; GST-TFs on glutathione beads, 16-mer random dsDNA library, 0.1% formaldehyde crosslink after washing; high values mean tight binding
Holding throughout (settings): protein: recombinant; tags: N-terminal GST; dsDNA, one strand shown

One experiment concerns the target T1, FLI1 (Homo sapiens, UniProt Q01543 1-452).
T1 sequence: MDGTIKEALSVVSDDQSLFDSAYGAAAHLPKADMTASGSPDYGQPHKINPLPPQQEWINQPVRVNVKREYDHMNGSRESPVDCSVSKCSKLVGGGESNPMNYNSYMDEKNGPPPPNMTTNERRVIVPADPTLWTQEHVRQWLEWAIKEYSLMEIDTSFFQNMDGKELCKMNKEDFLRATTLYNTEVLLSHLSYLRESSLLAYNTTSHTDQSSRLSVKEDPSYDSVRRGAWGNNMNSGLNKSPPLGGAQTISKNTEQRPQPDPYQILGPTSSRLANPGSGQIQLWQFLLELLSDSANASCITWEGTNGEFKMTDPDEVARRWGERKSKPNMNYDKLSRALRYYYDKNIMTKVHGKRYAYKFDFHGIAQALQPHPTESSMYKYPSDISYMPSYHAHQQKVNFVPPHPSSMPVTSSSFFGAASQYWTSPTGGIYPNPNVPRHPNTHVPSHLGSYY
In outline: (§1)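 Yeast served to express human transcription factors as GST fusions, which were then captured on glutathione beads and labelled with DNA barcodes. Pooled with a tag-only sample, they were incubated with 200 nmole of a 16-mer random double-stranded DNA library for 30 min at room temperature in Tris/NaCl/DTT/glycerol buffer, washed, crosslinked with 0.1% formaldehyde, ligated by proximity, amplified by PCR and sequenced. Dividing each hexamer's read frequency for a factor by its frequency for the tag-only sample gives the binding signal.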

The target of the next experiment is T2, ELK1 (Homo sapiens, UniProt P19419 1-428).
T2 sequence: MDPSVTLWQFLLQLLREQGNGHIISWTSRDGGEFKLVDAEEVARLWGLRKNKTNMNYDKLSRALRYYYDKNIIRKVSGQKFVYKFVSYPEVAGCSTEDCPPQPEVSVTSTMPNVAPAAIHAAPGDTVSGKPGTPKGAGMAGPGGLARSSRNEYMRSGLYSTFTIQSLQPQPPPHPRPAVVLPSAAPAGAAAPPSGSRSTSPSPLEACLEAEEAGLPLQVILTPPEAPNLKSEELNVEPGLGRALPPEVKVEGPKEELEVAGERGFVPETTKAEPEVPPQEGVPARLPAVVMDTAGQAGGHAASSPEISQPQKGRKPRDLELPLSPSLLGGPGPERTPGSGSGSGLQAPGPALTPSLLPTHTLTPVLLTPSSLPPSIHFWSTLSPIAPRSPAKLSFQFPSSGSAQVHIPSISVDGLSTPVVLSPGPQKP
In outline: as §1

Another experiment deals with T3, GABPA (Homo sapiens, UniProt Q06546 1-454).
T3 sequence: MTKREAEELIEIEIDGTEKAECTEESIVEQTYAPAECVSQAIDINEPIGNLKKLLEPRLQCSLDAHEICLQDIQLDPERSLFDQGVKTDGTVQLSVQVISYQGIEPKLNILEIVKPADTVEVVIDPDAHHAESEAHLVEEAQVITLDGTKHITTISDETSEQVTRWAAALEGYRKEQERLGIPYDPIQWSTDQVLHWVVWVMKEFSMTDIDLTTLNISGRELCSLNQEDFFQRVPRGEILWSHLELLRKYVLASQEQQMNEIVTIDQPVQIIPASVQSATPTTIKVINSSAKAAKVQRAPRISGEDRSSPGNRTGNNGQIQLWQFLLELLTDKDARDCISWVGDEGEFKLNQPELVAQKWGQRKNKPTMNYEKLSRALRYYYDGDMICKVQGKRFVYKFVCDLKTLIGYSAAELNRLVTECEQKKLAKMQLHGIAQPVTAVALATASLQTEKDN
In outline: as §1

A further experiment concerns the target T4, ERG (Homo sapiens, UniProt P11308 1-479).
T4 sequence: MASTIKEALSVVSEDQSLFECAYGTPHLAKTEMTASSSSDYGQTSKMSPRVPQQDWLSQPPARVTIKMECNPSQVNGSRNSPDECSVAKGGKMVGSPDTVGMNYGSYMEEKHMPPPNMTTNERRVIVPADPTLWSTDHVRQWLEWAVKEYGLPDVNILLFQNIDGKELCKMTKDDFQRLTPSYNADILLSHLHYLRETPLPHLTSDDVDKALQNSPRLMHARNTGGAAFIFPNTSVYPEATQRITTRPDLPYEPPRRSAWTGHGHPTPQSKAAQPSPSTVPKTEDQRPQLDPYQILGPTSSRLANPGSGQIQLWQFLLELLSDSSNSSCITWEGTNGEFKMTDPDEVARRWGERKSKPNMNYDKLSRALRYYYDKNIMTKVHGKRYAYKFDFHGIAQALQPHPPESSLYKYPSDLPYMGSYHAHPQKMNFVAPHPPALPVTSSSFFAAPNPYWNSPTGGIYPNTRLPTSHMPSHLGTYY
In outline: as §1

The target of a further experiment is ELF1 (Homo sapiens, UniProt P32519 1-619). In outline:
as §1

The target of the next experiment is T5, EHF (Homo sapiens, UniProt Q9NZC4 1-300).
T5 sequence: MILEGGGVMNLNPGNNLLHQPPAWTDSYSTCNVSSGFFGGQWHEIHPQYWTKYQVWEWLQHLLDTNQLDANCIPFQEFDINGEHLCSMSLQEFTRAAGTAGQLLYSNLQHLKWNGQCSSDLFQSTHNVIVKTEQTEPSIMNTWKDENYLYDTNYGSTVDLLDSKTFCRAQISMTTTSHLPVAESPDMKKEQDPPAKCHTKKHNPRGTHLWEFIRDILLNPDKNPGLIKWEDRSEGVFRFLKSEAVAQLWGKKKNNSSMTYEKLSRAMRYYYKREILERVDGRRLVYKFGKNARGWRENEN
In outline:
as §1

For another experiment, the target named is SPI1 (Homo sapiens, UniProt P17947 1-270). The essentials: as §1
The target in another experiment is SPIB (Homo sapiens, UniProt Q01892 1-262). In outline: as §1
Sequence of SPIB (Q01892 whole entry): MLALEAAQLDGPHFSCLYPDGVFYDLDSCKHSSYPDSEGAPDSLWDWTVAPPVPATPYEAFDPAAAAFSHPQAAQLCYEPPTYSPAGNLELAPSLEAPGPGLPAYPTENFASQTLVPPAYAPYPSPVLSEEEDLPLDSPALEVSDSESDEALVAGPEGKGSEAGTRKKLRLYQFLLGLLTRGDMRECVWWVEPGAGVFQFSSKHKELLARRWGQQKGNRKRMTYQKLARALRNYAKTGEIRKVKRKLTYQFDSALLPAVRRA
The next experiment concerns the target T6, ELK3 (Homo sapiens, UniProt P41970 1-407).
T6 sequence: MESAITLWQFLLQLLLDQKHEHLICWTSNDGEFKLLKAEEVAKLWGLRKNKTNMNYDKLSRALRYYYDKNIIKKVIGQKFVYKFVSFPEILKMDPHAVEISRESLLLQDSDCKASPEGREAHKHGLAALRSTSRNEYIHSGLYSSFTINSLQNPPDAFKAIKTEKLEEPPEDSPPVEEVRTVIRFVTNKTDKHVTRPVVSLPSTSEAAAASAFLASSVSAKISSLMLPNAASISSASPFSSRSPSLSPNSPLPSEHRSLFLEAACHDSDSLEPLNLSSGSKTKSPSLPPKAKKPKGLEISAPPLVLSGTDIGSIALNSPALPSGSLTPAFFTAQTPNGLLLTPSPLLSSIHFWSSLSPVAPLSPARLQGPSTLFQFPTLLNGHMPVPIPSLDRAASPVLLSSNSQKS
The essentials:
as §1

Sequence of ELF1 (P32519 whole entry): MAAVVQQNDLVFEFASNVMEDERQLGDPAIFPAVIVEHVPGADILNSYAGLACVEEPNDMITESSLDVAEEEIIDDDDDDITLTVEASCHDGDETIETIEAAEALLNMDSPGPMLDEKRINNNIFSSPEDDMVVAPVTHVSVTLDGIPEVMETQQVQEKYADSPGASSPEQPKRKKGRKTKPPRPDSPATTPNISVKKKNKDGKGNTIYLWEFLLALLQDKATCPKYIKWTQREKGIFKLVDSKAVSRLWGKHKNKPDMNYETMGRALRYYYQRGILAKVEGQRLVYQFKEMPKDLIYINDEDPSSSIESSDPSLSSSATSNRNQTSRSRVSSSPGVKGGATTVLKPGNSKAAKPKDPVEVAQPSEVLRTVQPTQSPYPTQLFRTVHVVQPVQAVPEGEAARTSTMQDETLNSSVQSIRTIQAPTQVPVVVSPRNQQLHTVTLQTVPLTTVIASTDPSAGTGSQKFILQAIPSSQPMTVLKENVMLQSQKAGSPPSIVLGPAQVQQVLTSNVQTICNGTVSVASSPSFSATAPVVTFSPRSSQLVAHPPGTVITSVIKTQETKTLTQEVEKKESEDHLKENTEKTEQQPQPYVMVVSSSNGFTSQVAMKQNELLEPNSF

Consider ATTCCG, for which the binding signal with FLI1 was 1.84 fold enrichment (6-mer frequency, TF over GST control); with ELK1, 1.84 fold enrichment (6-mer frequency, TF over GST control); in the experiment with GABPA, 1.65 fold enrichment (6-mer frequency, TF over GST control); with ERG it was 1.82 fold enrichment (6-mer frequency, TF over GST control); in the experiment with ELF1, 1.61 fold enrichment (6-mer frequency, TF over GST control); in the experiment with EHF, 1.86 fold enrichment (6-mer frequency, TF over GST control). Further, the binding signal with SPI1 is 1.69 fold enrichment (6-mer frequency, TF over GST control); with SPIB, 1.78 fold enrichment (6-mer frequency, TF over GST control); with ELK3, 1.78 fold enrichment (6-mer frequency, TF over GST control).

TTTATG: the binding signal with FLI1 is 1.31 fold enrichment (6-mer frequency, TF over GST control); with ELK1 it was 1.21 fold enrichment (6-mer frequency, TF over GST control); with GABPA, 1.4 fold enrichment (6-mer frequency, TF over GST control); with ERG, 1.21 fold enrichment (6-mer frequency, TF over GST control); with ELF1, 1.18 fold enrichment (6-mer frequency, TF over GST control); in the experiment with EHF, 1.34 fold enrichment (6-mer frequency, TF over GST control). Also, the binding signal in the experiment with SPI1 was 1.34 fold enrichment (6-mer frequency, TF over GST control); in the experiment with SPIB it was 1.29 fold enrichment (6-mer frequency, TF over GST control); with ELK3, 1.34 fold enrichment (6-mer frequency, TF over GST control).

Consider TCCACA, for which the binding signal with FLI1 is 1.3 fold enrichment (6-mer frequency, TF over GST control); with ELK1 it was 1.27 fold enrichment (6-mer frequency, TF over GST control); with GABPA it was 1.26 fold enrichment (6-mer frequency, TF over GST control); with ERG, 1.19 fold enrichment (6-mer frequency, TF over GST control); in the experiment with ELF1, 1.23 fold enrichment (6-mer frequency, TF over GST control); with EHF, 1.25 fold enrichment (6-mer frequency, TF over GST control). Further, the binding signal with SPI1 was 1.28 fold enrichment (6-mer frequency, TF over GST control); in the experiment with SPIB it was 1.14 fold enrichment (6-mer frequency, TF over GST control); with ELK3 it was 1.35 fold enrichment (6-mer frequency, TF over GST control).

As for CTAAGT, the binding signal was 1.21 fold enrichment (6-mer frequency, TF over GST control) with FLI1; 1.17 fold enrichment (6-mer frequency, TF over GST control) in the experiment with ELK1; 1.26 fold enrichment (6-mer frequency, TF over GST control) with GABPA; 1.18 fold enrichment (6-mer frequency, TF over GST control) in the experiment with ERG; 1.2 fold enrichment (6-mer frequency, TF over GST control) with ELF1; 1.26 fold enrichment (6-mer frequency, TF over GST control) in the experiment with EHF. Besides, the binding signal with SPI1 was 1.19 fold enrichment (6-mer frequency, TF over GST control); with SPIB it was 1.24 fold enrichment (6-mer frequency, TF over GST control); in the experiment with ELK3, 1.16 fold enrichment (6-mer frequency, TF over GST control).

As to CGATTG, the binding signal in the experiment with FLI1 was 1.22 fold enrichment (6-mer frequency, TF over GST control); with ELK1, 1.29 fold enrichment (6-mer frequency, TF over GST control); with GABPA it was 1.24 fold enrichment (6-mer frequency, TF over GST control); with ERG it was 1.26 fold enrichment (6-mer frequency, TF over GST control); with ELF1 it was 1.24 fold enrichment (6-mer frequency, TF over GST control); in the experiment with EHF, 1.1 fold enrichment (6-mer frequency, TF over GST control). Moreover, the binding signal is 1.22 fold enrichment (6-mer frequency, TF over GST control) with SPI1; 1.19 fold enrichment (6-mer frequency, TF over GST control) with SPIB; 1.24 fold enrichment (6-mer frequency, TF over GST control) with ELK3.

Take TCCCCT: the binding signal in the experiment with FLI1 was 1.59 fold enrichment (6-mer frequency, TF over GST control); in the experiment with ELK1, 1.66 fold enrichment (6-mer frequency, TF over GST control); in the experiment with GABPA it was 1.61 fold enrichment (6-mer frequency, TF over GST control); in the experiment with ERG, 1.72 fold enrichment (6-mer frequency, TF over GST control); with ELF1, 1.74 fold enrichment (6-mer frequency, TF over GST control); in the experiment with EHF, 1.67 fold enrichment (6-mer frequency, TF over GST control). For the same sequence, the binding signal is 2.29 fold enrichment (6-mer frequency, TF over GST control) with SPI1; 1.8 fold enrichment (6-mer frequency, TF over GST control) in the experiment with SPIB; 1.86 fold enrichment (6-mer frequency, TF over GST control) with ELK3.

In the case of CCTTAC, the binding signal is 1.31 fold enrichment (6-mer frequency, TF over GST control) with FLI1; 1.35 fold enrichment (6-mer frequency, TF over GST control) in the experiment with ELK1; 1.37 fold enrichment (6-mer frequency, TF over GST control) with GABPA; 1.31 fold enrichment (6-mer frequency, TF over GST control) in the experiment with ERG; 1.34 fold enrichment (6-mer frequency, TF over GST control) in the experiment with ELF1; 1.28 fold enrichment (6-mer frequency, TF over GST control) with EHF. For the same sequence, the binding signal with SPI1 was 1.28 fold enrichment (6-mer frequency, TF over GST control); in the experiment with SPIB, 1.33 fold enrichment (6-mer frequency, TF over GST control); with ELK3, 1.22 fold enrichment (6-mer frequency, TF over GST control).
